Only some compounds are listed: those with a hit (about 10% of all), similar ones and a draw of the others.
BAZ2B block: inhibitors of human BAZ2B bromodomain; AlphaScreen BAZ2B-H3K14Ac peptide displacement; AID 504333; 4.4% of 360,000 active; Potency, µM (titrated, usually from 114 µM), hits mostly inhibitors; note: nearly all actives have a fitted effect of over 60% in size
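Inhibition is scored as reduced AlphaScreen emission. The BAZ2B/b-H3(5-23)K14Ac complex (50 nM each) in PBS pH 7.4, 0.01% Tween-20 meets compound (up to 110 uM) for 30 min at RT before bead addition.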
JMJD2A Tudor inh: JMJD2A Tudor domain (human) inhibition | O75164 | Potency, µM (series often up to 114 µM), hits mostly inhibitors | 4.4% of 390,000 active | AlphaScreen JMJD2A-Tudor / H3K4me3 peptide binding | AID 504339; note: nearly all actives have a fitted effect of over 50% in size
Six1-Eya2 blk: inhibitors of human Six1/Eya2 interaction. AlphaScreen GST-Six1/His-Eya2 binding, biochemical; hits give low values. activity change, % (concentration not given with the values). 0.56% of 360,000 active; in the data active = activity change below about -65%; inconclusive = mostly about -30% to -63%
Target sequence (O00167 whole entry, looked up): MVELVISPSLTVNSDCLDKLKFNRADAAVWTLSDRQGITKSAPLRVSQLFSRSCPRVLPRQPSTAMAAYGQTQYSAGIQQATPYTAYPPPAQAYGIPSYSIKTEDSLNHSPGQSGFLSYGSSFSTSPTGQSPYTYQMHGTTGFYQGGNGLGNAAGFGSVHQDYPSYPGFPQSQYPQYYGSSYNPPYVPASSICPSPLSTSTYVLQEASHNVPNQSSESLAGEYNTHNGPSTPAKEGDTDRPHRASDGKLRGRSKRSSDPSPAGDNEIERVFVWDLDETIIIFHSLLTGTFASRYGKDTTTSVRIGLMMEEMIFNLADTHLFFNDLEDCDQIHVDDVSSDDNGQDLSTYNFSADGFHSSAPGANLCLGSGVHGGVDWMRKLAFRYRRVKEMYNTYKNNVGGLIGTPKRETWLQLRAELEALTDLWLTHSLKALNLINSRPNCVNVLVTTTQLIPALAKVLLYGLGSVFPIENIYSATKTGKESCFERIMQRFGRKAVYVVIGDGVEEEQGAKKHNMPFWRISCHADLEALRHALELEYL
Target sequence (Q15475 whole entry, looked up): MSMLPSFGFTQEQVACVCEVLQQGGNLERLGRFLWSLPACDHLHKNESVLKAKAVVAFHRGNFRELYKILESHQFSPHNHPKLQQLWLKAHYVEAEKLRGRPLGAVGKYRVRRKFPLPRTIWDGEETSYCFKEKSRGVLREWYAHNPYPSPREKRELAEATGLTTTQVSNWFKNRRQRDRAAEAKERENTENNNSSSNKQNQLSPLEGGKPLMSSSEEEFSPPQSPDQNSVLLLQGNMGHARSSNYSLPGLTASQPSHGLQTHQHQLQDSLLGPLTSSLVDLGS
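Six1/Eya2 binding was read as AlphaScreen signal after compounds were pinned into GST-Six1 plus His-tagged Eya2 (5X stock 250/500 nM) in pH 8.0 Tris/NaCl/TCEP buffer, beads added, then incubated 1 h, 37 C, dark.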
G9a inh: G9a (human) methyltransferase inhibition. Q96KQ7. G9a H3K9 monomethylation, AlphaScreen, 2 h. Potency, µM (doses to about 102 µM), actives largely listed as inhibitors. 8.8% of 350,000 active; note: nearly all actives have a fitted effect of over 75% in size
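Methyltransferase reactions run at room temperature for 2 h (20 nM enzyme, 500 nM biotin-H3K9 peptide, 20 uM SAM) after a 15 min compound preincubation; product detected by AlphaScreen beads and anti-H3K9me1 antibody.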
HP1b chromo inh: blocks HP1-beta chromodomain binding to methylated histone tails; P83916; AlphaScreen HP1-beta / biotin-H3K9me3 peptide binding; Potency, µM (doses to about 114 µM), actives largely listed as inhibitors; 0.56% of 390,000 active; note: nearly all actives have a fitted effect of over 70% in size
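AlphaScreen: HP1-beta (50 nM) preformed 30 min with biotin-H3(1-18)K9me3 peptide (50 nM) in PBS pH 7.4, 0.01% Tween-20. Compound added for 30 min at RT, then streptavidin donor/nickel chelate acceptor beads (10 ug/mL) for 30 min.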
CtBP-E1A blk: CtBP/E1A binding inhibition; AlphaScreen GST-E1A/His-CtBP binding, 1536-well; hits give low values; activity change, % (no concentration beside the values); 0.49% of 340,000 active; AID 651724; in the data active = activity change below about -65%; inconclusive = mostly about -30% to -63%
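AlphaScreen with 125 nM GST-E1A and 125 nM His-CtBP (5X stocks) in Tris pH 8.0, 300 mM NaCl, BSA, Tween 20, TCEP. Compounds preincubated 2 h at 37 deg C, then glutathione donor/nickel acceptor beads added for 1 h at 37 deg C in dark.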
Each line names hits and unclear results; the compound was inactive in the other large screens. Unless noted, calls come from the whole dose curve; as a rule, active = well fitted inhibition curve with a large enough effect; inconclusive = small, poorly fitted or top-dose-only effect; inactive = no such curve, though single readings can be large or run the other way.

COc1ccc(N=c2scc(-c3ccc(OC)cc3)n2CCO)cc1	BAZ2B block 31.6µM, JMJD2A Tudor inh inconclusive, Six1-Eya2 blk inconclusive, G9a inh inconclusive, HP1b chromo inh inconclusive, CtBP-E1A blk inconclusive
NNC(=O)CCN1CCCCC1	none (no result: CtBP-E1A blk)
O=C(CSc1nc2ccccc2[nH]1)NCc1ccco1	none (no result: BAZ2B block)
Cc1cc(/C=C2\SC(=S)NC2=O)c(C)[nH]1	BAZ2B block 45µM, JMJD2A Tudor inh inconclusive (no result: G9a inh)
COc1cc(C)ccc1OCCOCCOc1ccc(C)cc1[N+](=O)[O-]	none
CCOc1ccc(C2C(C(=O)C3CC3)N3C=C(C#N)C=CC3C2(C#N)C#N)cc1 (stereo not given)	G9a inh 25µM (no result: JMJD2A Tudor inh, Six1-Eya2 blk, HP1b chromo inh, CtBP-E1A blk)
N#CCCN(C(=O)COC(=O)c1ccc(Cl)nc1)c1ccc2c(c1)OCCO2	none (no result: BAZ2B block, JMJD2A Tudor inh, G9a inh, HP1b chromo inh)
CCN(CC)CCN1C(=O)c2oc3ccccc3c(=O)c2C1c1ccccc1 (stereo not given)	none
Cc1cc(Cl)ccc1NC(=O)C1CCN(c2nnc(-n3c(C)ccc3C)s2)CC1	none (no result: Six1-Eya2 blk, CtBP-E1A blk)
COc1cc2[nH]c(=S)n(Cc3ccco3)c(=O)c2cc1OC	G9a inh 3.55µM
Cc1cc(C)cc(N(C)S(=O)(=O)c2nnc(NC(=O)COc3ccc(C)c(C)c3)s2)c1	none (no result: Six1-Eya2 blk, CtBP-E1A blk)
Cc1ccc(NC(=O)c2cncc(Br)c2)c(O)c1	none
NCCN1C(=O)S/C(=C\c2ccc3c(c2)OCO3)C1=O	G9a inh 45µM (no result: CtBP-E1A blk)
COc1cc(/C=C2\C(=O)ON=C2c2ccccc2)cc(Br)c1O	BAZ2B block 40µM, JMJD2A Tudor inh 25µM, G9a inh 35µM, HP1b chromo inh 28µM
COc1ccc(OC)c(NC(=O)CCc2nc(-c3ccc(C)cc3)no2)c1	none (no result: Six1-Eya2 blk, CtBP-E1A blk)
Cc1ccc2oc(Nc3nc(-c4ccccc4)cc(=O)[nH]3)nc2c1	BAZ2B block inconclusive, JMJD2A Tudor inh inconclusive, G9a inh 79µM
COc1cccc(-c2cc(C(=O)Nc3ccc([N+](=O)[O-])cn3)c3ccccc3n2)c1	BAZ2B block inconclusive, G9a inh 7.9µM
O=C(COc1cc(F)ccc1[N+](=O)[O-])Nc1ccc(N2CCCCC2)cc1	BAZ2B block 32µM, JMJD2A Tudor inh 40µM, Six1-Eya2 blk inconclusive, G9a inh inconclusive, HP1b chromo inh inconclusive
CN1C[C@@H]2[C@@H]3C(=O)N(Cc4ccccc4)C(=O)[C@@H]3[C@](C)(C1=O)N2C(=O)c1ccccc1	none (no result: BAZ2B block, G9a inh)
COc1ccc(O)c(C(=O)c2cc(SCC(=O)O)c3nc4sc5c(c4c(=O)n3c2)CCCC5)c1	BAZ2B block 22µM, JMJD2A Tudor inh 25µM, HP1b chromo inh 25µM
COc1cc(/C=C(\C#N)C(=O)Nc2cc(C(F)(F)F)ccc2Cl)ccc1OCC(=O)Nc1cccc(C(F)(F)F)c1	none
COc1ccc(C(=O)NC(=S)Nc2cccnc2)cc1OC	G9a inh 50µM
CC(=O)Nc1cc(-c2ccc(S(C)(=O)=O)cc2)cn2c(-c3ccc(F)c(Cl)c3)cnc12	none (no result: BAZ2B block, JMJD2A Tudor inh, G9a inh, HP1b chromo inh)
COc1c(NC(C)=O)c2ccccc2c2ccccc12	none (no result: G9a inh)
CCOc1ccccc1NC(=O)CN1CCCCCC1	BAZ2B block 50µM, JMJD2A Tudor inh 3.2µM (no result: G9a inh)
COc1cccc(/C=N/NC(=O)CCn2c3ccccc3c3ccccc32)c1	G9a inh 17.8µM
COCCN(C(=O)c1ccco1)C(C(=O)NC1CCCC1)c1cccs1 (stereo not given)	none
Cc1ccsc1-c1n[nH]c(=S)n1C1CCCCC1	JMJD2A Tudor inh 35µM, G9a inh 1.6µM, HP1b chromo inh inconclusive
COc1ccc(/C=C2/SC(=O)N(CC(O)Cn3c4ccccc4c4ccccc43)C2=O)cc1 (stereo not given)	JMJD2A Tudor inh 79.4µM
CCOC(=O)CS(=O)(=O)c1nc(-c2ccc(F)cc2)cc(C(F)(F)F)n1	G9a inh inconclusive
CC(C)(C)NS(=O)(=O)c1ccc(/C=C/C(=O)O)cc1	none
Cc1cccc(C)c1NC(=O)C1(C)CN(S(C)(=O)=O)CC(=O)N1C1CC1 (stereo not given)	none (no result: BAZ2B block, JMJD2A Tudor inh, G9a inh, HP1b chromo inh)
CN1CCN(C(=O)c2ccc3c(c2)N(Cc2ccc(Cl)cc2)C(=O)c2ccccc2S3=O)CC1 (stereo not given)	G9a inh 79µM
O=C(CNCCc1ccccc1)Nc1ccc(C(=O)N2CCCCC2)cc1	BAZ2B block 40µM, JMJD2A Tudor inh 22µM, G9a inh 11µM, HP1b chromo inh inconclusive
CC(NC(=O)c1sc2cc([N+](=O)[O-])ccc2c1Cl)C(C)(C)C (stereo not given)	JMJD2A Tudor inh 50.1µM, G9a inh 1.58µM, HP1b chromo inh 6.31µM
CC(C)(C)NC(=O)C[C@H]1C[C@H](C(=O)N2CCCCC2)[C@@]2(C)c3[nH]c4cc(-c5ccco5)ccc4c3CCN2C1=O	JMJD2A Tudor inh 50.1µM (no result: BAZ2B block, G9a inh)
COCCN1C(=O)Cc2c1nc(N)c1c(N)nc(N3CCN(c4ccc(F)cc4)CC3)c(C#N)c21	Six1-Eya2 blk inconclusive, G9a inh 35µM, CtBP-E1A blk inconclusive
Cc1nn(-c2ccccc2)c(C)c1/C=N/n1c(-c2ccc(C(C)(C)C)cc2)n[nH]c1=S	BAZ2B block inconclusive, JMJD2A Tudor inh inconclusive, HP1b chromo inh inconclusive
CN(CC(=O)Nc1cccc(F)c1)C(=O)CN1c2cccc3cccc(c23)S1(=O)=O	BAZ2B block inconclusive, G9a inh inconclusive
NCCS	G9a inh 14µM, HP1b chromo inh inconclusive
COCCCNCCCCOc1ccccc1-c1ccccc1	BAZ2B block 71µM, JMJD2A Tudor inh 79µM, G9a inh 14µM, HP1b chromo inh inconclusive
CCOC(=O)c1cnc(Nc2nc3ccccc3o2)nc1CN1CCN(C)CC1	BAZ2B block 79µM, JMJD2A Tudor inh inconclusive, Six1-Eya2 blk -87, CtBP-E1A blk -85
COCCSc1nnc(NC(=O)C2CC(=O)N(c3ccc(OC)cc3)C2)s1 (stereo not given)	none
COc1ccc(-c2cn3c4c(sc3n2)CCCC4)cc1	BAZ2B block inconclusive, G9a inh 50µM
CC1CCCCN1C(=O)CSc1nnc(-c2ccco2)n1C (stereo not given)	none
COc1ccc(-c2csc(NCCn3c(C)nc4cc(C(F)(F)F)ccc43)n2)cc1	none (no result: BAZ2B block, G9a inh)
COc1ccc(-c2nnc3c4ccccc4c(-c4ccccc4)nn23)cc1	none (no result: Six1-Eya2 blk, CtBP-E1A blk)
CC1C=CCC2C(=O)N(c3ccc(Cl)cc3O)C(=O)C12 (stereo not given)	JMJD2A Tudor inh 16µM, Six1-Eya2 blk inconclusive, HP1b chromo inh inconclusive, CtBP-E1A blk inconclusive
O=C1C2CC=C(Cl)CC2C(=O)N1CN(Cc1ccco1)CN1C(=O)C2CC=C(Cl)CC2C1=O (stereo not given)	BAZ2B block 50µM, G9a inh 50µM
